The record followed here is the antibiotic and cytotoxicity screens of Wong et al. (2023).

The structures appear in SMILES notation. Among all 39,000 compounds or so, about 3,300 (8.5%) were called active. This is one part of a sample in which actives are shown more often than they occur.

The assay concerns HepG2. In words: cytotoxicity call (relative viability < 0.9). The following applies: 10 µM.
Take `COc1ccc(S(=O)(=O)Nc2cccc3c2O[C@@H](CN(C)S(=O)(=O)c2ccc(OC)cc2)[C@@H](C)CN([C@@H](C)CO)C3=O)cc1`: the cytotoxicity call is “inactive”.

On to `CC(C)N1C[C@H](C)[C@@H](CN(C)Cc2ccc(Oc3ccccc3)cc2)Oc2c(cccc2-c2nnc(-c3ccncc3)o2)C1=O`, for which the cytotoxicity call is “inactive”.

Take `C[C@@H]1CN([C@H](C)CO)C(=O)CCCn2cc(nn2)CO[C@@H]1CN(C)S(=O)(=O)c1ccccc1C#N`: the cytotoxicity call was “inactive”.

Regarding `C[C@@H]1CN([C@@H](C)CO)C(=O)c2cc(NC(=O)Nc3ccccc3)ccc2O[C@@H]1CN(C)C(=O)Nc1ccc(C(F)(F)F)cc1`, the cytotoxicity call is “inactive”.

For the compound `C[C@@H]1CN([C@H](C)CO)C(=O)c2cc(NS(=O)(=O)c3cn(C)cn3)ccc2O[C@H]1CN(C)C(=O)NC1CCCCC1`, the cytotoxicity call was “inactive”.

With `C[C@H]1CN([C@@H](C)CO)C(=O)Cc2cc(NS(C)(=O)=O)ccc2O[C@H]1CN(C)C(=O)Nc1ccc(F)cc1`, the cytotoxicity call was “inactive”.

Consider `Cc1noc(C)c1NC(=O)Nc1ccc2c(c1)CC(=O)N([C@@H](C)CO)C[C@H](C)[C@H](CN(C)Cc1ccc(-c3ccccc3)cc1)O2`, for which the cytotoxicity call is “inactive”.

Turning to `C[C@H]1[C@H]([Si](C)(C)F)[C@@H](CCO)O[C@]12C(=O)N(Cc1cccc(N3C(=O)c4ccccc4Oc4ccccc43)c1)c1ccccc12`, the cytotoxicity call is “inactive”.

On to `COc1ccc(C(=O)NCc2ccc(OCCN(C)C)cc2)cc1OC`, for which the cytotoxicity call was “inactive”.

Turning to `C[C@@H]1CN([C@H](C)CO)C(=O)Cc2cc(NC(=O)Nc3cccc4ccccc34)ccc2O[C@H]1CN(C)Cc1ccc(C(F)(F)F)cc1`, the cytotoxicity call was “inactive”.

Regarding `O=C([O-])C=CC(=O)[O-].[Fe+2]`, the cytotoxicity call is “inactive”.

Regarding `Cc1ccc(S(=O)(=O)N(C)C[C@H]2OCCCC[C@H](C)Oc3ccc(NS(=O)(=O)c4ccc(F)cc4)cc3C(=O)N([C@@H](C)CO)C[C@H]2C)cc1`, the cytotoxicity call is “inactive”.

For the compound `C[C@@H]1CCCCO[C@H](CN(C)S(=O)(=O)c2ccc(Cl)cc2)[C@@H](C)CN([C@@H](C)CO)C(=O)c2cc(NC(=O)Nc3ccc4c(c3)OCO4)ccc2O1`, the cytotoxicity call was “inactive”.

On to `Cc1noc(C)c1NC(=O)N(C)C[C@H]1Oc2ccc(NC(=O)Nc3cccc4ccccc34)cc2CC(=O)N([C@@H](C)CO)C[C@H]1C`, for which the cytotoxicity call is “inactive”.

As for `O=C(/C=N/O)NCc1ccccn1`, the cytotoxicity call is “active”.

As to `CC(C)NC(=O)N(C)C[C@H]1Oc2ccc(NC(=O)c3ccncc3)cc2CC(=O)N([C@@H](C)CO)C[C@H]1C`, the cytotoxicity call was “inactive”.

Take `Cc1noc(C)c1NC(=O)N(C)C[C@@H]1Oc2ccc(NC(=O)CCN3CCOCC3)cc2CC(=O)N([C@H](C)CO)C[C@@H]1C`: the cytotoxicity call was “inactive”.

Turning to `C[C@@H]1CN([C@H](C)CO)C(=O)c2cccc(NS(=O)(=O)c3ccc(Cl)cc3)c2O[C@H]1CN(C)Cc1ccc(-c2ccccc2)cc1`, the cytotoxicity call is “inactive”.

With `C[C@@H]1CN([C@@H](C)CO)C(=O)c2cccc(NC(=O)Nc3ccc4c(c3)OCO4)c2O[C@@H]1CN(C)C(=O)Nc1ccc(C(F)(F)F)cc1`, the cytotoxicity call was “inactive”.

With `Cc1ccc(S(=O)(=O)N(C)C[C@@H]2OCCCC[C@@H](C)Oc3ccc(NS(=O)(=O)c4ccc(Cl)cc4)cc3C(=O)N([C@@H](C)CO)C[C@@H]2C)cc1`, the cytotoxicity call was “inactive”.

With `C[C@@H]1CN([C@@H](C)CO)C(=O)c2cc(NS(=O)(=O)c3ccc(Cl)cc3)ccc2O[C@@H](C)CCCCO[C@@H]1CN(C)C(=O)Cc1ccccc1`, the cytotoxicity call was “inactive”.

For the compound `CCNC(=O)C[C@@H]1CC[C@@H]2[C@H](COC[C@H](O)CN2S(=O)(=O)c2ccc(Oc3ccccc3)cc2)O1`, the cytotoxicity call is “inactive”.

With `C[C@@H]1CCCCO[C@H](CN(C)Cc2ccccc2)[C@H](C)CN([C@H](C)CO)C(=O)c2cc(NC(=O)Nc3ccc(F)cc3)ccc2O1`, the cytotoxicity call was “inactive”.

For the compound `CC(C)NC(=O)N(C)C[C@H]1Oc2cc(C#Cc3ccccn3)ccc2S(=O)(=O)N([C@H](C)CO)C[C@@H]1C`, the cytotoxicity call is “inactive”.

Consider `COc1ccccc1CNC(=O)C[C@H]1C[C@@H]2c3cc(NS(=O)(=O)c4ccc(F)cc4)ccc3O[C@@H]2[C@H](CO)O1`, for which the cytotoxicity call was “inactive”.

On to `COc1cc(NC(C)CCCN)c2ncccc2c1.O=P(O)(O)O.O=P(O)(O)O` (stereo not given), for which the cytotoxicity call was “active”.

Regarding `CC(C)CC#Cc1cnc2c(c1)C(=O)N([C@@H](C)CO)C[C@@H](C)[C@@H](CN(C)C(=O)CN1CCOCC1)O2`, the cytotoxicity call is “inactive”.

On to `COc1ccc(S(=O)(=O)Nc2ccc3c(c2)CC(=O)N([C@@H](C)CO)C[C@H](C)[C@H](CN(C)C)O3)cc1`, for which the cytotoxicity call is “inactive”.

Regarding `C[C@@H]1CN([C@H](C)CO)C(=O)c2cc(NC(=O)C3CCCCC3)ccc2O[C@@H](C)CCCCO[C@H]1CN(C)S(=O)(=O)c1ccc(F)cc1`, the cytotoxicity call was “inactive”.

On to `C[C@H]1CN([C@@H](C)CO)C(=O)Cc2cc(NC(=O)NC3CCCCC3)ccc2O[C@H]1CN(C)Cc1ccc(-c2ccccc2)cc1`, for which the cytotoxicity call was “inactive”.

Take `CC(N)(Cc1ccc(O)c(O)c1)C(=O)O` (stereo not given) [listing 1 of 2 here]: the cytotoxicity call was “inactive”.

As for `CC(C)NC(=O)N(C)C[C@H]1Oc2ccc(NC(=O)CCC(F)(F)F)cc2CC(=O)N([C@H](C)CO)C[C@@H]1C`, the cytotoxicity call was “inactive”.

Take `COc1cc2c(cc1O)[C@H](c1ccc(CN3CCCC3)cc1)N(Cc1cc3c(cc1Br)OCO3)CC2`: the cytotoxicity call was “inactive”.

Consider `CCC(=C/[C@H](C)C/C=C/C(C)=C/[C@@H](C)C(=O)[C@@H](C)[C@H](O)[C@@H](C)C/C(C)=C/C(=O)O)/C=C/[C@@H]1OC(=O)C=C[C@@H]1C`, for which the cytotoxicity call was “active”.

For the compound `Cn1c(=O)c2c(ncn2CC(=O)Nc2nc3ccccc3[nH]2)n(C)c1=O`, the cytotoxicity call was “inactive”.

For `COc1ccc(S(=O)(=O)N(C)C[C@@H]2Oc3ccc(NS(=O)(=O)c4ccccc4)cc3CC(=O)N([C@@H](C)CO)C[C@H]2C)cc1`, the cytotoxicity call was “active”.

For the compound `CC[N+](C)(CC)Cc1ccccc1`, the cytotoxicity call was “inactive”.

Turning to `COc1ccc(NC(=O)Nc2ccc3c(c2)CC(=O)N([C@@H](C)CO)C[C@@H](C)[C@@H](CN(C)C(=O)Nc2ccc(C(F)(F)F)cc2)O3)cc1`, the cytotoxicity call was “inactive”.

As for `CC[C@@]1(O)C(=O)OCc2c1cc1n(c2=O)Cc2c-1nc1cc(F)c(C)c3c1c2[C@@H](N)CC3`, the cytotoxicity call is “active”.

Regarding `C[C@@H]1CN([C@@H](C)CO)C(=O)c2ccccc2-c2ccccc2CO[C@@H]1CN(C)Cc1cccc(C(F)(F)F)c1`, the cytotoxicity call was “inactive”.

With `C[C@H](CO)N1C[C@H](C)[C@@H](CN(C)S(=O)(=O)c2ccccc2)OCCCC[C@H](C)Oc2ccc(NS(=O)(=O)c3ccc(Cl)cc3)cc2C1=O`, the cytotoxicity call is “inactive”.

In the case of `C[C@@H]1CN([C@H](C)CO)C(=O)c2cccc(NC(=O)c3cnccn3)c2O[C@@H]1CN(C)Cc1ccc2c(c1)OCO2`, the cytotoxicity call was “inactive”.

In the case of `CC(N)(Cc1ccc(O)c(O)c1)C(=O)O` (stereo not given) [listing 2 of 2 here], the cytotoxicity call is “active”.

Turning to `COC(=O)Cc1csc(CC(N)=O)n1`, the cytotoxicity call is “active”.

As to `C[C@@H]1CCCCO[C@@H](CN(C)Cc2ccc(C(F)(F)F)cc2)[C@H](C)CN([C@H](C)CO)C(=O)c2cc(NC(=O)Nc3ccccc3)ccc2O1`, the cytotoxicity call was “active”.

Consider `CC(C)C#Cc1cnc2c(c1)C(=O)N([C@@H](C)CO)C[C@@H](C)[C@@H](CN(C)C(=O)c1ccc3c(c1)OCO3)O2`, for which the cytotoxicity call is “inactive”.

`Cc1noc(C)c1NC(=O)Nc1ccc2c(c1)CC(=O)N([C@H](C)CO)C[C@@H](C)[C@@H](CN(C)Cc1ccc(Cl)c(Cl)c1)O2`: the cytotoxicity call was “inactive”.

Regarding `C[C@H]1CN([C@@H](C)CO)S(=O)(=O)c2ccc(C#Cc3ccc(F)cc3)cc2O[C@H]1CN(C)S(=O)(=O)c1ccc(F)cc1`, the cytotoxicity call was “inactive”.

Consider `C[C@@H]1CN([C@@H](C)CO)C(=O)Cc2cc(NC(=O)Nc3cccc4ccccc34)ccc2O[C@@H]1CN(C)C(=O)Nc1cccc2ccccc12`, for which the cytotoxicity call was “inactive”.

Take `CCNc1ncnc2c1nnn2C`: the cytotoxicity call is “inactive”.

Regarding `C[C@@H]1CN([C@H](C)CO)C(=O)Cc2cc(NS(C)(=O)=O)ccc2O[C@@H]1CN(C)Cc1ccc2c(c1)OCO2`, the cytotoxicity call is “inactive”.

For `Nc1ncnc2c1ncn2[C@H]1O[C@@H](CO)[C@H](O)[C@@H]1O`, the cytotoxicity call was “inactive”.

Consider `C[C@@H]1CCCCO[C@@H](CN(C)Cc2ccc(C(F)(F)F)cc2)[C@@H](C)CN([C@@H](C)CO)C(=O)c2cc(NC(=O)C3CCCCC3)ccc2O1`, for which the cytotoxicity call was “inactive”.

With `C[C@@H]1CN([C@H](C)CO)C(=O)Cc2cc(NC(=O)Nc3ccc(F)cc3)ccc2O[C@H]1CN(C)CC1CCCCC1`, the cytotoxicity call was “active”.

Consider `Cc1ccc(S(=O)(=O)N(C)C[C@H]2OCCCC[C@@H](C)Oc3ccc(NC(=O)Nc4ccc5c(c4)OCO5)cc3C(=O)N([C@H](C)CO)C[C@@H]2C)cc1`, for which the cytotoxicity call is “inactive”.

Take `C[C@@H]1CN([C@@H](C)CO)C(=O)c2cc(NC(=O)Cc3cn(C)c4ccccc34)ccc2O[C@@H]1CN(C)S(=O)(=O)c1cn(C)cn1`: the cytotoxicity call is “inactive”.

With `CC(=O)O[C@@H]1[C@@H]2C[C@@H]([C@H]1OC(C)=O)[C@@H]1C(=O)N(C)C(=O)[C@@H]21`, the cytotoxicity call is “active”.

In the case of `C[C@H](CO)N1C[C@H](C)[C@@H](CN(C)Cc2ccc(C(=O)O)cc2)Oc2ccc(NC(=O)c3ccncc3)cc2C1=O`, the cytotoxicity call is “inactive”.

As to `C[C@@H]1CN([C@H](C)CO)C(=O)CCCn2cc(nn2)CO[C@@H]1CN(C)C(=O)CCCN(C)C`, the cytotoxicity call was “inactive”.

As for `O=C(C[C@@H]1CC[C@H](NS(=O)(=O)c2ccccc2F)[C@@H](CO)O1)NCCCN1CCOCC1`, the cytotoxicity call is “inactive”.

On to `O=C(O)C[C@@H]1CC[C@@H]2[C@H](COC[C@H](O)CN2S(=O)(=O)c2ccc(F)cc2)O1`, for which the cytotoxicity call was “inactive”.

Take `COCCOC(=O)N1C(=O)[C@@]2(c3cc(C#CC4=CCCCC4)ccc31)[C@H](c1ccc(OCCO)cc1)N1[C@H](c3ccccc3)[C@H](c3ccccc3)OC(=O)[C@H]1[C@@H]2C(=O)N1CCc2cc(OC)c(OC)cc2C1`: the cytotoxicity call is “active”.

As to `C[C@H](CO)N1C[C@H](C)[C@@H](CN(C)C(=O)CN(C)C)Oc2cc(C#Cc3ccc(F)cc3)ccc2S1(=O)=O`, the cytotoxicity call was “inactive”.

On to `CCOC(=O)[C@H](Cc1c[nH]c2ccccc12)NC(=O)Cn1cc(C(=O)NO)nn1`, for which the cytotoxicity call is “inactive”.

In the case of `CCCCCCCCCCCCCCCC[N+](C)(C)C`, the cytotoxicity call was “active”.

Take `CN1C(=O)c2cc(NS(=O)(=O)c3ccc(F)cc3)ccc2OC[C@H]2O[C@@H](CC(=O)Nc3cccc4ccccc34)CC[C@@H]21`: the cytotoxicity call is “inactive”.

For the compound `N[C@H]1[C@H](CCCCC(=O)O)SC[C@@H]1N`, the cytotoxicity call is “inactive”.

Turning to `C[C@@H]1CN([C@H](C)CO)C(=O)c2cc(NC(=O)CCN3CCOCC3)ccc2O[C@@H]1CN(C)Cc1ccccc1`, the cytotoxicity call was “inactive”.

In the case of `C[C@@H]1CN([C@@H](C)CO)C(=O)c2cc(NS(=O)(=O)c3ccc(Cl)cc3)ccc2O[C@@H](C)CCCCO[C@H]1CN(C)Cc1ccc(C(F)(F)F)cc1`, the cytotoxicity call was “active”.

As to `Cc1cc(=O)oc2cc(O[C@H]3O[C@@H](CO)[C@@H](O)[C@@H](O)[C@@H]3O)ccc12`, the cytotoxicity call is “inactive”.

Take `C1CC(N2CCNCC2)C1`: the cytotoxicity call was “inactive”.

For the compound `C[C@H]1CCCCO[C@H](CN(C)C(=O)Nc2ccc(C(F)(F)F)cc2)[C@@H](C)CN([C@@H](C)CO)C(=O)c2cc(NC(=O)Nc3ccc(C(F)(F)F)cc3)ccc2O1`, the cytotoxicity call was “active”.

For the compound `C[C@@H]1CN([C@H](C)CO)C(=O)c2cc(NC(=O)Cc3ccccc3)ccc2O[C@@H](C)CCCCO[C@@H]1CN(C)Cc1ccc(Cl)c(Cl)c1`, the cytotoxicity call was “inactive”.

As to `O=C(NO)c1cn(-c2ccc(C[C@H]3C(=O)O[C@@H](Cc4ccccc4)[C@H]4[C@@H]5C=CCCC=C5CN43)cc2)nn1`, the cytotoxicity call is “active”.

Regarding `C[C@@H]1CCCCO[C@H](CN(C)C(=O)NC2CCCCC2)[C@H](C)CN([C@@H](C)CO)C(=O)c2cc(NC(=O)Cc3ccccc3)ccc2O1`, the cytotoxicity call was “inactive”.
